# Measurements published in PubChem BioAssay (NCATS).
# Values joined by “and” are separate entries in the source; they are usually repeats but may differ in a detail not shown here. Equal values may be shown once. Inconclusive results are not listed. Some structures have more than one record in an assay (separate samples or runs), and their calls can disagree. Active and inactive are the calls of the source. The call rests on the fitted dose curve; in most records, active means well fitted curve in the direction sought with a large enough effect; inconclusive means small, poorly fitted or top-dose-only effect, or another doubt; inactive means no such curve, though single readings can be large; an effect the other way counts as inactive or inconclusive.
# How the values were obtained:
# [1] = qHTS assay for measurement of the activity of small molecule inhibitors on Zika virus induced Caspase-3 activity in human astrocytoma cells (AID 1224859);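 further: plate controls were ZIKV-infected untreated cells for no effect and uninfected cells for full effect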
# How it was run: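 Luminescent caspase-3/7 read-out (30 min reagent, room temperature) in human SNB-19 cells infected 6 h with ZIKV (2 FFU/cell) after 1 h compound pre-incubation; Data were normalised to uninfected and infected wells.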
# [2] = qHTS Screen of the MIPE 4.0 Collection Against Ewings Sarcoma (RDES) (AID 1259252); further: nearly all actives have a fitted effect of over 35% in size; further: potency means the concentration at half of the fitted maximal effect;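 on viability (percent of control): 100% = DMSO-treated cells and 0% = medium-only wells without cells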
# How it was run: (§1)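 Here, cells in 5% FBS RPMI were exposed for two days (48 h) to compound dilutions added four hours after plating. ATP-based CellTiter-Glo luminescence measured viability, normalized to vehicle and no-cell blanks.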
# [3] = qHTS Screen of the MIPE 4.0 Collection Against Ewings Sarcoma (TC71) (AID 1259253); further: nearly all actives have a fitted effect of over 40% in size; further: potency means the concentration at half of the fitted maximal effect;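 on viability (% of DMSO): 100% = DMSO-treated cells and 0% = medium-only wells without cells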
# How it was run: as §1
# [4] = qHTS Screen of the MIPE 4.0 Collection Against Ewings Sarcoma (EW8) (AID 1259255); further: nearly all actives have a fitted effect of over 35% in size; further: potency means the concentration at half of the fitted maximal effect;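 on viability: 100% = DMSO-treated cells and 0% = medium-only wells without cells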
# How it was run: as §1
# [5] = P-glycoprotein substrates identified in KB-3-1 adenocarcinoma cell line, qHTS therapeutic library screen (AID 1346986); further: nearly all actives have a fitted effect of over 60% in size;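 further: potency means the concentration at half of the fitted maximal effect; potency is for cytotoxicity meaning loss of cell viability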
# How it was run: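 KB-3-1 parental cells and P-gp-overexpressing KB-8-5-11 (colchicine omitted during assay) plated at 500 cells/well, dosed in dose-response, incubated 72 h at 37 degree C. CellTiter-Glo luminescence read; KB-8-5-11 also tested with tariquidar.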
# [6] = P-glycoprotein substrates identified in KB-8-5-11 adenocarcinoma cell line, qHTS therapeutic library screen (AID 1346987); further: nearly all actives have a fitted effect of over 65% in size; further: potency means the concentration at half of the fitted maximal effect
# How it was run: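 KB-8-5-11: colchicine-selected sub-line of KB-3-1 over-expressing P-gp; assay medium lacked colchicine. 72 h drug exposure at 37 degree C, CellTiter-Glo.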
# [7] = qHTS Screen of the MIPE 4.0 Collection Against Ewings Sarcoma (TC32) (AID 1259256); further: nearly all actives have a fitted effect of over 45% in size; further: potency means the concentration at half of the fitted maximal effect;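 on viability (percent of control): 100% = DMSO-treated cells and 0% = medium-only wells without cells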
# How it was run: as §1
# [8] = qHTS assay to identify small molecule inhibitors of chordoma cells - UCH-1 (AID 1259355); further: on the % scale 0 is the no-effect control and ±100 the full control effect; nearly all actives have a fitted effect of over 55% in size
# How it was run: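 Luminescent ATP read-out (CellTiter-Glo, 30min at room temperature) measured viability of UCH-1 cells exposed for 48hr to test drugs at 15 concentrations, co-dosed with a five-agent combination of auranofin, camptothecin, doxorubicin, rubitecan and topotecan.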
# [9] = qHTS assay to identify small molecule inhibitors of chordoma cells - UCH-2 (AID 1259356); further: series mostly up to about 46 µM; on the % scale 0 is the no-effect control and ±100 the full control effect
# [10] = NS1 protein of Zika virus - qHTS assay to identify small molecule inhibitors in human HEK 293 cells (AID 1347053); further: nearly all actives have a fitted effect of over 55% in size; further: potency means the concentration at half of the fitted maximal effect;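 on activity change, negative = inhibition: series mostly up to about 46 µM; plate controls were infected untreated cells for no effect and uninfected cells for full effect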
# How it was run: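 Following 20 h seeding, HEK 293 cells took compound, then 1 h later ZIKV MR766 (MOI = 0.5). Incubation ran 24 h at 37 C before TR-FRET detection of NS1; a drop in signal indicates inhibition.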
# [11] = Identifying Small Molecule Inhibitors of Pancreatic Cancer Stem Cells (SN12C, Adherent) (AID 1259358);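 further: cell survival measured after 48 h of compound exposure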; further: potency means the concentration at half of the fitted maximal effect
# How it was run: (§2)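 Luminescent ATP readout (CellTiter-Glo) quantifies surviving cells after a 48 h drug incubation. Normalization uses DMSO wells as no inhibition and media-only wells as full inhibition; bortezomib served as positive control.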
# [12] = Identifying Small Molecule Inhibitors of Pancreatic Cancer Stem Cells (SN12C, Spheroid) (AID 1259360); settings: Potency: SN12C spheroid viability; further: potency means the concentration at half of the fitted maximal effect
# How it was run: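 Pre-formed 14-day tumor spheroids or adherent cells dosed and incubated 48 h, 37C, 5% CO2. Viability assessed by CellTiter-Glo.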
# [13] = Identifying Small Molecule Inhibitors of Pancreatic Cancer Stem Cells (A278, Adherent) (AID 1259361); further: nearly all actives have a fitted effect of over 35% in size
# How it was run: as §2
# [14] = Identifying Small Molecule Inhibitors of Pancreatic Cancer Stem Cells (Panc1, Spheroid) (AID 1259359);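 further: potency means the concentration at half of the fitted maximal effect; compound exposure lasted 48 h before reading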
# How it was run: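 Cytotoxicity read by CellTiter-Glo luminescence after 48 h compound exposure at 37C; percent activity scaled between DMSO-treated cells and cell-free wells. Spheroid formats used cells pre-formed 14 days in stem cell media on hydrogel.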
smiles,measurement,setting,value
Cc1cn2cc(C(=O)N(C)CCO)cc(N[C@@H]3CCOc4cccc(C)c43)c2n1,Potency,[1],inactive
same,Potency,[2],inactive
same,Potency,[3],inactive
same,Potency,[4],inactive
same,Potency,[5],inactive
same,Potency,[6],inactive
COc1cc(C(=O)NS(=O)(=O)c2ccccc2C)ccc1Cc1cn(C)c2ccc(NC(=O)OC3CCCC3)cc12,Potency,[1],inactive
same,Potency,[2],23.5 µM (active)
same,Potency,[3],23.5 µM (active)
same,Potency,[7],18.7 µM (active)
same,Potency,[8],inactive
same,outcome,[9],inactive
same,Potency,[6],inactive
same,Potency,[10],inactive
Cc1nc(N)ncc1-c1nc(N2CCOCC2)c2sc(C(C)(C)O)cc2n1,Potency,[1],inactive
same,Potency,[2],1.66 µM (active)
same,Potency,[3],5.9 µM (active)
same,Potency,[4],6.62 µM (active)
same,Potency,[5],1.03 µM (active)
same,Potency,[6],1.48 µM (active) and 1.64 µM (active)
C1=CCOCc2cc(ccc2OCCN2CCCC2)Nc2nccc(n2)-c2cccc(c2)OCC1,Potency,[1],inactive
same,Potency,[2],5.9 µM (active)
same,Potency,[3],4.69 µM (active)
same,Potency,[7],7.43 µM (active)
same,Potency,[11],5.26 µM (active)
same,Potency,[12],inactive
same,IC50 (viability decrease),[13],2.09 µM (active)
same,Potency,[6],3.32 µM (active)
same,Potency,[10],4.18 µM (active)
COc1cc(OC2CCN(C)CC2)ccc1Nc1ncc2c(n1)n(C1CCCC1)c(=O)n2C,Potency,[1],inactive
same,Potency,[2],9.35 µM (active)
same,Potency,[3],4.69 µM (active)
same,Potency,[4],7.43 µM (active)
same,Potency,[11],16.6 µM (active)
same,Potency,[12],20.9 µM (active)
same,Potency,[6],3.72 µM (active)
COc1cccc2nc(-c3cccs3)nc(NN3C(=O)C=C(C)C3=O)c12,Potency,[1],inactive
same,Potency,[2],2.96 µM (active)
same,Potency,[3],0.743 µM (active)
same,Potency,[4],0.469 µM (active)
same,Potency,[12],20.9 µM (active)
same,IC50 (viability decrease),[13],0.469 µM (active)
same,Potency,[6],469 nM (active) and 1.64 µM (active)
same,Potency,[10],3.72 µM (active)
CC(C)(C)OC(=O)Nc1ccc(-c2cc(C(=O)NCCCCCCC(=O)NO)no2)cc1,Potency,[1],inactive
same,Potency,[2],2.09 µM (active)
same,Potency,[3],2.96 µM (active)
same,Potency,[4],1.32 µM (active)
same,Potency,[11],26.4 µM (active)
same,Potency,[12],16.6 µM (active)
same,Potency,[6],8.33 µM (active)
same,Potency,[10],26.4 µM (active)
COc1cc(C(C)C)c2c(c1)S(=O)(=O)N(COc1cc(=O)n3cccc(OCCN4CCCCC4)c3n1)C2=O,Potency,[1],inactive
same,Potency,[2],10.5 µM (active)
same,Potency,[3],18.7 µM (active)
same,Potency,[4],26.4 µM (active)
same,Potency,[11],inactive
same,Potency,[12],inactive
same,Potency,[5],inactive
same,Potency,[6],inactive
Cc1nc2cnc3ccc(C#Cc4cccnc4)cc3c2n1-c1ccc(C(C)(C)C#N)cc1,Potency,[1],inactive
same,Potency,[2],0.132 µM (active)
same,Potency,[3],0.132 µM (active)
same,Potency,[4],0.118 µM (active)
same,Potency,[11],1.18 µM (active)
same,Potency,[14],18.7 µM (active)
same,Potency,[5],inactive
same,Potency,[6],37.2 nM (active) and inactive
same,Potency,[10],0.935 µM (active)
CNC(=O)c1c(F)cccc1Nc1nc(Nc2cc3c(cc2OC)CCN3C(=O)CN(C)C)nc2[nH]ccc12,Potency,[1],inactive
same,Potency,[2],20.9 µM (active)
same,Potency,[3],20.9 µM (active)
same,Potency,[4],7.43 µM (active)
same,Potency,[6],16.6 µM (active) and 18.4 µM (active)
COc1ccc(CC2c3cc(OC)c(OC)cc3CC[N+]2(C)CCC(=O)OCCCCCOC(=O)CC[N+]2(C)CCc3cc(OC)c(OC)cc3C2Cc2ccc(OC)c(OC)c2)cc1OC (configuration not stated),"activity change, negative = inhibition",[1],7.2% [at 9.06 µM] (inactive)
same,viability (percent of control),[2],121% [at 5.15 µM] (inactive)
same,viability (% of DMSO),[3],110% [at 5.15 µM] (inactive)
same,viability (percent of control),[7],123% [at 5.15 µM] (inactive)
same,outcome,[9],inactive
same,Potency,[6],inactive
same,"activity change, negative = inhibition",[10],-9.69% [at 9.2 µM] (inactive)
O=C(C=Cc1c(C(=O)O)[nH]c2cc(Cl)cc(Cl)c12)Nc1ccccc1,Potency,[1],inactive
same,Potency,[2],inactive
same,Potency,[3],inactive
same,Potency,[4],inactive
same,Potency,[11],inactive
same,Potency,[12],inactive
same,Potency,[6],inactive
COc1cc2c(Oc3ccc(-c4cnc(Nc5ccc(F)cc5)n(C)c4=O)cc3F)ccnc2cc1OCCCN1CCOCC1,Potency,[1],inactive
same,Potency,[2],20.9 µM (active)
same,Potency,[3],20.9 µM (active)
same,Potency,[4],18.7 µM (active)
same,Potency,[11],5.9 µM (active)
same,Potency,[14],11.8 µM (active)
same,IC50 (viability decrease),[13],3.72 µM (active)
same,Potency,[6],13.2 µM (active)
COC(=O)c1ccc2c(C(=Nc3ccc(N(C)C(=O)CN4CCN(C)CC4)cc3)c3ccccc3)c(O)[nH]c2c1,Potency,[1],inactive
same,Potency,[2],0.148 µM (active)
same,Potency,[3],0.743 µM (active)
same,Potency,[4],3.32 µM (active)
same,Potency,[11],18.7 µM (active)
same,Potency,[14],13.2 µM (active)
same,Potency,[12],18.7 µM (active)
same,Potency,[10],inactive
Nc1ccccc1NC(=O)c1ccc(CNC(=O)OCc2cccnc2)cc1,Potency,[1],inactive
same,Potency,[2],9.35 µM (active)
same,Potency,[3],2.35 µM (active)
same,Potency,[4],2.35 µM (active)
same,Potency,[11],inactive
same,Potency,[12],inactive
same,IC50 (viability decrease),[13],inactive
same,Potency,[6],11.8 µM (active) and 9.2 µM (active)
same,Potency,[10],inactive
C1Cc2[nH]nc(-c3nn[nH]n3)c2C1,Potency,[1],inactive
same,Potency,[2],inactive
same,Potency,[3],inactive
same,Potency,[4],inactive
same,Potency,[11],inactive
same,Potency,[12],inactive
same,Potency,[5],inactive
same,Potency,[6],inactive
same,Potency,[10],inactive
